Legend:
Details in all cases: concentration: 1 μM, replicates: in singlicate; n = 1
EPHA3 = tested on: EPHA3
EPHA4 = tested on: EPHA4
EPHA5 = tested on: EPHA5
EPHA6 = tested on: EPHA6
EPHA7 = tested on: EPHA7
EPHA8 = tested on: EPHA8
EPHB1 = tested on: EPHB1
EPHB2 = tested on: EPHB2
EPHB3 = tested on: EPHB3
EPHB4 = tested on: EPHB4
EPHB6 = tested on: EPHB6
ERBB2 = tested on: ERBB2
ERBB3 = tested on: ERBB3
ERBB4 = tested on: ERBB4
ERK1 = tested on: T1, ERK1
T1 construct: gene MAPK3

ERK2 = tested on: T2, ERK2
T2 construct: gene MAPK1

ERK3 = tested on: T3, ERK3
T3 construct: gene MAPK6

ERK4 = tested on: T4, ERK4
T4 construct: gene MAPK4

ERK5 = tested on: T5, ERK5
T5 construct: gene MAPK7

ERK8 = tested on: T6, ERK8
T6 construct: gene MAPK15
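Note: KINOMEscan kinase panel screen.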

SMILES | %Inh (EPHA3) [%] | %Inh (EPHA4) [%] | %Inh (EPHA5) [%] | %Inh (EPHA6) [%] | %Inh (EPHA7) [%] | %Inh (EPHA8) [%] | %Inh (EPHB1) [%] | %Inh (EPHB2) [%] | %Inh (EPHB3) [%] | %Inh (EPHB4) [%] | %Inh (EPHB6) [%] | %Inh (ERBB2) [%] | %Inh (ERBB3) [%] | %Inh (ERBB4) [%] | %Inh (ERK1) [%] | %Inh (ERK2) [%] | %Inh (ERK3) [%] | %Inh (ERK4) [%] | %Inh (ERK5) [%] | %Inh (ERK8) [%]
COc1cc2ncn(-c3cc(OCc4sccc4Cl)c(C(N)=O)s3)c2cc1OC [GSK448459] | 0 | 0 | 0 | 2 | 0 | 11 | 3 | 9 | 6 | 0 | 28 | 44 | 0 | 31 | 0 | 0 | 8 | 0 | 0 | 20
Fc1ccc(-c2ncn(CCCN3CCOCC3)c2-c2ccccn2)cc1 [SB-211742] | 0 | 8 | 0 | 0 | 0 | 9 | 20 | 0 | 20 | 28 | 0 | 10 | 52 | 6 | 0 | 5 | 0 | 0 | 19 | 0
O=C(NOCC1CC1)c1ccc(F)c(F)c1Nc1ccc(I)cc1Cl | 0 | 0 | 1 | 0 | 0 | 0 | 0 | 0 | 0 | 0 | 0 | 0 | 0 | 0 | 0 | 8 | 0 | 17 | 0 | 8
O=c1cc(N2CCOCC2)nc2n(Cc3cccc(F)c3)ccn12 [GSK2297430] | 0 | 10 | 0 | 10 | 4 | 13 | 0 | 0 | 14 | 17 | 0 | 0 | 0 | 0 | 15 | 6 | 14 | 0 | 0 | 6
CN(C(=O)c1ccc(-c2cc(-c3c[nH]nc3-c3ccccn3)ccn2)cc1)C1CCOCC1 [GW810083] | 27 | 0 | 4 | 0 | 0 | 0 | 0 | 0 | 0 | 0 | 0 | 38 | 16 | 0 | 0 | 4 | 11 | 7 | 0 | 1
O=C1Cc2cc(Nc3nc(NCc4cccc(S(=O)(=O)C(F)(F)F)c4)ncc3C(F)(F)F)ccc2N1 | 0 | 0 | 10 | 0 | 0 | 0 | 0 | 0 | 1 | 8 | 0 | 6 | 9 | 4 | 0 | 9 | 31 | 25 | 0 | 0
N#Cc1ccc(-c2cc(-c3c[nH]nc3-c3ccccn3)ccn2)cc1 [GW693028] | 18 | 2 | 0 | 0 | 44 | 39 | 7 | 8 | 5 | 11 | 2 | 28 | 0 | 27 | 6 | 0 | 0 | 3 | 0 | 10
O=C1NC(=O)C(N2CCc3ccccc32)=C1c1cccc(Cl)c1 [SB-408010] | 0 | 19 | 17 | 18 | 0 | 0 | 0 | 3 | 23 | 22 | 0 | 0 | 0 | 0 | 0 | 12 | 0 | 0 | 0 | 9
COc1ccc(Nc2nccc(N3CCC(NC(=O)Nc4cccc(C(C)=O)c4)C3)n2)cc1 (stereo not shown) [GSK1379731] | 0 | 6 | 0 | 0 | 0 | 9 | 0 | 0 | 9 | 5 | 0 | 14 | 0 | 5 | 0 | 0 | 7 | 0 | 0 | 25
Cl.Oc1cccc(Nc2ccnc3cc(-c4ccncc4)ccc23)c1 [GW494601] | 76 | 84 | 95.3 | 88 | 0 | 97 | 96.2 | 70 | 27 | 94.2 | 86 | 0 | 40 | 38 | 0 | 0 | 2 | 26 | 0 | 0
COc1ccc(S(=O)(=O)NC2CCN(c3cc(C)nc(Nc4cccc(C#N)c4)n3)CC2)cc1.O=C(O)C(F)(F)F [GSK1653539] | 7 | 11 | 0 | 0 | 0 | 0 | 7 | 0 | 13 | 16 | 14 | 0 | 0 | 0 | 0 | 0 | 13 | 0 | 0 | 0
